# The list is not random: actives were taken first. Their share in the collection is about 7.3%.
# NPC1 prom act: NPC1 promoter activation. Huh7 NPC1 promoter luciferase reporter, 24 h. Potency, µM (highest dose often 9.22 µM), actives largely listed as activators. 2.4% of 320,000 active; note: nearly all actives have a fitted effect of over 60% in size
#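 Stable NPC1-promoter luciferase Huh7 line; cpd (DMSO) 24 h, 37 °C, 5% CO2; Amplite luciferase reagent 10 min RT; luminescence readout. qHTS format.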
# FLuc counter: counter-screen for miR-21 project: firefly luciferase inhibitors or activators. P08659. purified FLuc, Km substrates, luminescence inhibition. 6.9% of 360,000 active. Potency, µM (series often up to 57.5 µM), hits mostly inhibitors. AID 588342; note: nearly all actives have a fitted effect of over 55% in size
# Target sequence (P08659 whole entry, looked up): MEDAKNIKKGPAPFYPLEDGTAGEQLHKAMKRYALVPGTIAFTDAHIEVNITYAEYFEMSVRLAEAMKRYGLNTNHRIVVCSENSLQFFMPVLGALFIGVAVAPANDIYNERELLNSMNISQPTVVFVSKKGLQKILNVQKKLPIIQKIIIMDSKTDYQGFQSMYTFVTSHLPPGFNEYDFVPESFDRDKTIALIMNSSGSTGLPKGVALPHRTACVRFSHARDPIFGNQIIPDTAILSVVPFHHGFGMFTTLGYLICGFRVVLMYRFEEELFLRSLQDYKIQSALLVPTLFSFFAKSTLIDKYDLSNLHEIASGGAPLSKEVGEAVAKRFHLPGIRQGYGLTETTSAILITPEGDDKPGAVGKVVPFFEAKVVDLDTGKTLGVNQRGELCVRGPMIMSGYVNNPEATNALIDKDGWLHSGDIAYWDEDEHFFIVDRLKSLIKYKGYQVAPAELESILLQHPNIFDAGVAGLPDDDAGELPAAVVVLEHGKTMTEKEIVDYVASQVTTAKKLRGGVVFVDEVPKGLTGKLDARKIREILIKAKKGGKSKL
#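 Biochemical qHTS of compounds, final roughly 60 µM downward over six points, against 10 nM purified firefly luciferase using Km concentrations of substrates (10 uM D-luciferin, 10 uM ATP) in Tris acetate pH 7.5 buffer; luminescence output.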
# Rab9 prom act: Rab9 promoter activation. 2.8% of 320,000 active. Potency, µM (titrated, usually from 9.22 µM), most hits filed as activators. AID 485297. Huh7 Rab9 promoter-luciferase reporter, luminescence, 24 h; note: nearly all actives have a fitted effect of over 60% in size
#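 Luminescence from Amplite-detected luciferase (10 minutes, ambient) reports Rab9 promoter activation. Before that, stable Rab9-luciferase Huh7 cells (1500/well, reduced-serum OP-MEM I plus 10% FBS) were exposed to compound for 24 hours at 37C.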
# Luc counter: Kinase-Glo luciferase inhibition (counter-screen); Kinase-Glo luciferase, ATP luminescence, 8 min; Potency, µM (doses to about 38.3 µM), most hits filed as inhibitors; 0.28% of 200,000 active; AID 1379; note: nearly all actives have a fitted effect of over 60% in size
#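 Substrate mix (final 50 mM imidazole pH 7.2, 50 mM KCl, 7 mM MgCl2, 10 uM ATP, 0.01% Tween 20, 0.05% BSA) plus pin-tool compound, then Kinase-Glo detection mix; 8 min ambient, luminescence read.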
# SMN2 splice up: increases expression of the SMN2 splice variant | HEK293 SMN2-luciferase splicing reporter, luminescence, 30-36 h | AID 1458 | 2.8% of 210,000 active | Potency, µM (titrated, usually from 46.1 µM), hits mostly activators; note: nearly all actives have a fitted effect of over 55% in size
#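 HEK293 cells carry an SMN2 […]–luciferase reporter in which exon 7 inclusion puts luciferase in frame. Cells were plated 10-12 h before compound addition, then incubated 30-36 h at 37C. ONE-Glo luminescence was read; sodium butyrate at 4.5 mM final served as control.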
# A number is an active result; 0 = inactive; ? = inconclusive; - = no result shown; ! = not confirmed by another sample; [ ] = another dose, or the depositor's remark. Calls come from the whole dose curve; as a rule, active = well fitted curve in the direction sought with a large enough effect; inconclusive = small, poorly fitted or top-dose-only effect, or another doubt; inactive = no such curve, though single readings can be large; an effect the other way counts as inactive or inconclusive.
SMILES,NPC1 prom act,FLuc counter,Rab9 prom act,Luc counter,SMN2 splice up
Cc1cc(C)n2nc(CNC(=O)c3cccc(Cl)c3)nc2n1,-,0,-,-,0
COc1ccc(C(=O)N(O)c2ccccc2)cc1,-,-,-,0,0
N#C/C(=C\c1ccc(Sc2nc3ccccc3[nH]2)o1)c1ccccc1,0,0,0,0,0
Cc1cc(Cl)ccc1OCC(=O)Nc1cccnc1,0,13.5µM,0,-,-
O=C(c1ccc(OC(F)(F)F)cc1)c1ncc[nH]1,?,?,3.5µM,-,-
Cc1ccccc1C(=O)Nc1cccc(-c2ccc(N3CCOCC3)nn2)c1,?,2.1µM,3.2µM,-,-
O=C(Cn1cnc2ccccc2c1=O)Nc1ccc2c(c1)OCO2,0,19µM,?,0,?
CCC(=O)Nc1ccc(C)cc1-c1nc2ccccc2n(CC(=O)c2ccc(C)cc2)c1=O,-,0,-,-,-
Cc1ccccc1OCCN1C(=O)c2ccccc2C1=O,?,19µM,?,0,0
COC(=O)CSc1nnc(-c2cccc(NC(=O)c3ccc(C)cc3)c2)n1C,0,24µM,0,0,0
S=C(Nc1ccccc1)c1nc2ccccc2s1,?,?,2.5µM,0,11µM
CSCc1ccc(C(=O)Nc2cccc(C)c2C)cc1,?,12µM,?,0,20µM
CCOC(=O)c1c(C)n(-c2ccccc2)c2ccc(OC(=O)c3ccccc3)cc12,-,0,-,-,0
CCOC(=O)c1[nH]c(C)c(C(=O)Nc2ccc(F)cc2)c1C,0,0,0,0,0
CCOC(=O)c1cccc(NC(=O)c2cc3cc4ccc(C)cc4nc3o2)c1,-,0,-,-,0
O=c1c(-c2ccc(F)c(F)c2)nc2cncnc2n1Cc1ccc(F)cc1,-,-,-,0,0
COc1ccc(NC(=O)c2ccco2)cc1NC(=O)COc1cc(C)ccc1C(C)C,-,0,-,-,0
O=C(O)c1ccc(N/N=C2/CCCc3ccccc32)cc1,3.2µM,9.5µM,2.5µM,-,-
CCc1ccc(NC(=O)c2onc(C)c2Cl)cc1,2.5µM,3.4µM,2µM,0,14µM
Cc1ccc2sc(NNC(=O)c3cc(-c4cccs4)nc4ccccc34)nc2c1C,0,0,0,0,0
COc1ccc(C(=O)Nc2cccc(-c3cn4ccsc4n3)c2)cc1OC,-,3.4µM,-,-,-
O=C(COC(=O)c1cnccn1)Nc1ccc2c(c1)OCO2,0,0,0,0,0
Cc1occc1C(=O)Nc1ccc2ccccc2c1,1.4µM,3.4µM,2.5µM,0,11µM
CCN(c1ccccc1)S(=O)(=O)c1nnc(NC(=O)c2ccco2)s1,0,0.21µM!,0,-,-
Cc1cccc(NC(=O)Nc2ccncc2)c1,0,17µM,0,0,?
SMILES,NPC1 prom act,FLuc counter,Rab9 prom act,Luc counter,SMN2 splice up
Cc1ccc(CCNC(=O)CCCn2nc(C)c3c(C)n(-c4ccccc4)nc3c2=O)cc1,-,0,-,-,-
CN(C(=O)Cn1nnc(-c2ccc(S(C)(=O)=O)cc2)n1)c1ccccc1,-,0,-,-,0
COc1cccc(C(=O)Nc2ccccc2)c1,?,24µM,?,0,?
Cc1ccc(NC(=O)c2cc3c(=O)oc4ccccc4c3s2)nc1,0,0,0,0,0
CCOC(=O)c1ccc(N/C=C\C(=O)c2cccc(OC)c2)cc1,?,3.01µM,?,?,?
O=c1cc(-c2ccc(Cl)cc2)oc(=O)[nH]1,0,16.9µM,0,-,-
CCc1sc(Nc2cccc(Cl)c2)nc1-c1cc2cccc(OC)c2oc1=O,-,0,-,-,-
CN1CCCN=C1/C=C\c1cccs1,-,-,-,0,0
COc1ccccc1CNCCSc1nnnn1C,-,0,-,-,0
CC1=CC(C)(C)Nc2ccc(OC(=O)c3ccco3)cc21,0,21.3µM,0,0,0
COc1ccc(C(=O)/C=C/N(C)C)cc1OC,0,0,0,0,0
O=C(Nc1ccc(N2CCCCC2)cc1)c1ccc(F)cc1F,0.32µM,1.3µM,0.35µM,-,-
Cc1ccc(OCCC(=O)Nc2ccc3c(c2)OCO3)cc1,0,0,0,-,-
COc1cccc(C(=O)Nc2ccc3ccccc3c2)c1,3.16µM,0.477µM,0.794µM,-,-
Cc1cccc(CC(=O)NC2CC(=O)N(c3cccc(F)c3)C2)c1 (configuration not stated),-,0,-,-,-
CCC(C)OC(=O)n1ccc(C(=O)Nc2nccs2)n1 (configuration not stated),0,17µM,0,0,0
COc1cc(OC)c(Nc2nc3ccc(C)cc3n3nnnc23)cc1Cl,-,0,-,-,-
CC(C)Sc1nsc2nc(=O)c(/C=C3\C=Nc4ccccc43)c(N)n12,0,24µM,0,0,0
CCn1nc(NS(=O)(=O)c2ccc([N+](=O)[O-])cc2)c2cc3cc(C)ccc3nc21,0,10.7µM,0,-,-
Cc1cc(C(=O)Nc2sc(C)c(-c3ccc(F)cc3)c2C(N)=O)no1,3.2µM,1.2µM,3.2µM,0,0
CC(C)CC(=O)Nc1cccc(-c2cn3cccnc3n2)c1,-,24µM,-,-,-
Cc1nn(-c2ccc(F)cc2)c(-n2cccc2)c1C(=O)NCCc1ccc(Cl)cc1,-,0,-,-,-
CN1CCN(C(=O)c2ccc3c(c2)N(Cc2c(F)cccc2Cl)C(=O)c2ccccc2S3)CC1,-,0,-,-,0
CC(=O)Oc1ccccc1-c1nc(/C=C/c2ccccc2)no1,2.82µM,10.7µM,?,-,-
O=C(Nc1ccc2nc(-c3ccco3)c(-c3ccco3)nc2c1)NC1CC1,0,6µM,0,0,0
SMILES,NPC1 prom act,FLuc counter,Rab9 prom act,Luc counter,SMN2 splice up
COc1ccc(Cl)cc1C(=O)O/N=C(\N)c1ccncc1,0,0,0,-,-
O=C(Cn1ncn2nc(-c3ccccc3)cc2c1=O)NCc1ccccn1,0,11µM,0,-,-
COc1cccc(NC(=O)Nc2cccn(Cc3ccccc3)c2=O)c1,0,16.9µM,0,0,0
COc1ccc(CNC(=O)CSc2nnc(NC(=O)c3ccccc3F)s2)cc1,3.2µM,11µM,2.2µM,-,-
CCc1cccc(NC(=O)C(NS(=O)(=O)c2ccc3nc(C)sc3c2)C(C)C)c1 (configuration not stated),-,0,-,-,0
COc1ccc(CNC(=O)c2cc3cc(C)ccc3n2C)cc1,-,0,-,-,-
Cc1ccc(CONC(=O)c2ccc(Cl)cc2)cc1,0,?,?,-,-
NS(=O)(=O)c1ccc(N/C=C/C(=O)c2ccc(Br)cc2)cc1,?,0,2.8µM,0,?
Cc1cc(C(=O)OCC(=O)N2CC(C)OC(C)C2)c2ccccc2n1 (configuration not stated),0,0,0,-,-
c1ccc(Cn2nc(-c3ccccc3)nc2-c2ccccc2)cc1,0,21µM,0,0,0
COc1ccc(C(=S)Nc2ccc(C)cc2)cc1,2µM,2.4µM,2.8µM,0,18µM
COc1cccc2cc(CC(=O)c3ccccc3)c(=O)oc12,?,17µM,?,-,-
COc1cccc2cc(C(=O)OCC(=O)NCc3ccc4c(c3)OCO4)c(=O)oc12,0,11µM,0,-,-
COc1ccc(-c2nnc(-c3cccs3)o2)cc1OC,2.8µM,8.5µM,3.2µM,0,0
CS(=O)(=O)c1ccc2nc(NC(=O)Cc3ccccc3)sc2c1,0,0,0,-,-

# Source: PubChem
